Screens (PubChem)
D2 PAM-1: D2 dopamine receptor (human) potentiation; potentiation, % at 10 µM; hit rate 0.34% among 340,000; P14416; HEK293 T-REx D2, calcium flux, EC20 dopamine potentiation;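 active = potentiation over 3 SD above the plate norm, cut at about 30% in these data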; also: 0% is about no effect
Target sequence (P14416 whole entry, looked up): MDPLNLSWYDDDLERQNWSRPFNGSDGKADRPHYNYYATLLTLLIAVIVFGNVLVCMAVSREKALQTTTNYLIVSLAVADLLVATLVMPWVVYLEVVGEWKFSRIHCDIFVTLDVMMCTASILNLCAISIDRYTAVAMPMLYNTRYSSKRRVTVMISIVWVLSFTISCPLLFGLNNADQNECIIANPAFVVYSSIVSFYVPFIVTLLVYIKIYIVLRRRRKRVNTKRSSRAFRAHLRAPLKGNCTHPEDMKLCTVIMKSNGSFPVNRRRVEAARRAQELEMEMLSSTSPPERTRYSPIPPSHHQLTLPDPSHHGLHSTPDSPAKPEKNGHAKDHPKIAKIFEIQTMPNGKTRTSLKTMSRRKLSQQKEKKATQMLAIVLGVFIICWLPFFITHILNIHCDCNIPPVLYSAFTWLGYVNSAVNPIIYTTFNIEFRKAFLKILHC
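Potentiation of an EC20 dopamine calcium response measured kinetically over 180 s, after a preceding 180 s compound-only read flagging agonists. Cells: inducible Hek293 Trex D2 line, 4000/well, cultured overnight at 30 C before dye loading.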
D2 PAM-2: human D2 receptor positive allosteric modulation; P14416; DiscoveRx D2 beta-arrestin cells, luminescence, 90 min; 100% = 57 uM dopamine signal; potentiation, % (concentration not given with the values); hit rate 0.23% among 360,000; AID 624464; in the data active = potentiation above about 50%
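PathHunter D2 cells, attached overnight at 37 deg C, received compound in DMSO plus dopamine at EC20 (50 nM final) for 90 min at 37 deg C. Beta-arrestin recruitment was read as luminescence after 1 h with detection reagent at ambient temperature.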
D2 ag-1: human D2 receptor agonism in beta-arrestin assay; activation, % (test concentration not listed); hit rate 0.084% among 360,000; DiscoveRx PathHunter D2 beta-arrestin, luminescence, 90 min; 100% = 57 uM dopamine signal; in the data active = activation above about 40%
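DiscoveRx PathHunter D2 beta-arrestin cells (2,100/well) attached overnight, then compound-stimulated 90 min at 37 C in HBSS/10 mM HEPES/0.1% Tween-20 buffer; beta-galactosidase complementation read by luminescence after 1 h at ambient temperature. Dopamine 57 uM final (EC100) as control.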
D2 antagonist: antagonists of human D2 dopamine receptor. inhibition, % at 10 µM. hit rate 2% among 340,000. P14416. HEK293 TREx D2 cells, calcium flux, dopamine EC80. AID 485344; in the data active = inhibition above about 30%; inactive = below that, where a call was filed; also: 0% is about no effect
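Antagonism is scored as inhibition of an EC80 dopamine-evoked calcium signal in a force-coupled, tetracycline-inducible HEK293 T-REx D2 line, with compound present 180 s before agonist.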
D2 ag-2: D2 dopamine receptor (human) agonism. P14416. HEK293 T-REx D2 cells, calcium flux agonist mode. activation, % at 2 µM. hit rate 0.53% among 340,000;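 active = activation over 3 SD above normal in the single-dose calcium agonist read, cut at about 30% in these data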; also: 0% is about no effect
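Agonism scored from kinetic calcium signal (1 read/sec, 180 s) following compound pin transfer, after a 10 s baseline. Cells: HEK293 Trex line expressing inducible D2 receptor coupled to calcium, dye-loaded after overnight culture at 30 C.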
Active calls of the source: *. Compounds with a hit are over-represented: about 2.4% of the library has one in this group of screens.

Cc1cc(OCCN2CCCCC2)nc2ccccc12 was read as D2 PAM-1 -20, D2 PAM-2 -39, D2 ag-1 -5, D2 antagonist 31* and D2 ag-2 0.
COc1cc(OC)cc(N2CCN(S(=O)(=O)c3ccc(-n4cnnn4)cc3)CC2)c1 was read as D2 PAM-1 19, D2 PAM-2 -1, D2 ag-1 -5, D2 antagonist 46* and D2 ag-2 0.
`Cc1ccc(S(=O)(=O)N2CCOCC2)cc1NC(=O)CNCc1ccc(Cl)cc1Cl` gave D2 PAM-2 4 and D2 ag-1 1.
Cc1ccc(OCC(=O)c2c(N)n(C)c(=O)n(C)c2=O)c([N+](=O)[O-])n1 was read as D2 PAM-1 -2, D2 PAM-2 -2, D2 ag-1 -2, D2 antagonist 33* and D2 ag-2 0.
For Cc1oc2cc(O)ccc2c(=O)c1Oc1ccccc1 the results were D2 PAM-1 5, D2 PAM-2 -17, D2 ag-1 -3, D2 antagonist 17 and D2 ag-2 0.
c1ccn2c(SCc3ccc4c(c3)OCCO4)nnc2c1 was read as D2 PAM-1 8, D2 PAM-2 -4, D2 ag-1 -2, D2 antagonist -5 and D2 ag-2 0.
O=C(c1c2c(nc3ccccc13)C(=O)N(C1CCCCC1)C2)N1CCN(c2ccc(F)cc2)CC1 was read as D2 PAM-1 11 and D2 ag-2 0.
`O=C(CCN1CCN(CCO)CC1)Nc1ccccc1` gave D2 PAM-1 14, D2 PAM-2 -4, D2 ag-1 -6, D2 antagonist -13 and D2 ag-2 1.
`COc1cc(OC)cc(C(=O)N2CCN(c3ccccc3F)CC2)c1` gave D2 PAM-1 0, D2 PAM-2 -7, D2 ag-1 -3, D2 antagonist 31* and D2 ag-2 1.
For CN(C)C=NC(=O)c1cc(C(=O)c2ccccc2)c[nH]1 the results were D2 PAM-1 0, D2 PAM-2 -1, D2 ag-1 -2, D2 antagonist 33* and D2 ag-2 0.
O=C(O)c1cc(S(=O)(=O)O)ccc1O was read as D2 PAM-1 0, D2 PAM-2 -7, D2 ag-1 -1, D2 antagonist 42* and D2 ag-2 0.
Screening CSc1nn(Cc2ccccc2C)c(NC(C)=O)c1S(=O)(=O)c1ccc(C)cc1 returned D2 PAM-1 1 and D2 ag-2 0.
For S=c1[nH]nc(Cc2c[nH]c3ccccc23)o1 the results were D2 PAM-1 1, D2 PAM-2 15, D2 ag-1 1, D2 antagonist 41* and D2 ag-2 1.
For COC(=O)c1ccsc1NC(=O)CSc1nnnn1-c1ccccc1SC the results were D2 PAM-1 37*, D2 PAM-2 -4, D2 ag-1 1, D2 antagonist -1 and D2 ag-2 0.
Cc1cc(C)cc(NS(=O)(=O)c2cc(Br)cnc2N)c1 was read as D2 PAM-1 2, D2 PAM-2 3, D2 ag-1 1, D2 antagonist 32* and D2 ag-2 0.
Screening CCCN(CCC)c1cc(C)nc2nc(-c3ccc(C(C)(C)C)cc3)nn12 returned D2 PAM-1 11.
Screening CCn1ncc(C2=NOC(C(=O)NCc3ccc(OC)cc3)C2)c1C (centres undefined) returned D2 PAM-1 -17, D2 PAM-2 -7, D2 ag-1 2, D2 antagonist 6 and D2 ag-2 31*.
Cc1ccc(C(=O)CCC(=O)CCC(=O)O)cc1 was read as D2 PAM-2 -2 and D2 ag-1 -1.
Screening Cc1ccc(CN2C3CCCC2CC(NC(=O)c2ccc(C)cc2)C3)cc1 (centres undefined) returned D2 PAM-1 -26, D2 PAM-2 -20, D2 ag-1 3, D2 antagonist 74* and D2 ag-2 -2.
Oc1ccccc1N1CCN(CC(O)COC2CCCc3ccccc32)CC1 (centres undefined) was read as D2 PAM-1 -22, D2 PAM-2 -8, D2 ag-1 -1, D2 antagonist 40* and D2 ag-2 11.
`CC(=O)N1CCc2[nH]c3ccc(C)cc3c2C1` gave D2 PAM-1 4, D2 PAM-2 -7, D2 ag-1 -2, D2 antagonist 7 and D2 ag-2 1.
For CN1C(=O)Cc2cc(S(=O)(=O)NCc3ccccc3Cl)ccc21 the results were D2 PAM-1 -13.
Screening O=C(NC(=S)Nc1nc2c(s1)CCCC2)c1ccccc1 returned D2 PAM-1 -18, D2 PAM-2 -17, D2 ag-1 -2, D2 antagonist 35* and D2 ag-2 4.
Cc1ccc(Cn2c(=O)c3cccnc3n(CC(=O)Nc3cc(Cl)ccc3C)c2=O)cc1 was read as D2 PAM-1 6 and D2 ag-2 0.
For Cc1nn2c(=O)cc(COC(=O)c3cccc(NC(=O)c4ccc(F)cc4)c3)nc2s1 the results were D2 PAM-1 -2 and D2 ag-2 2.
`CCOc1ccccc1-c1noc(CSc2nnc(-c3ccncc3)n2-c2ccc(F)cc2)n1` gave D2 PAM-1 9 and D2 ag-2 4.
Screening Cn1c(O)c(/C=C2\C=Nc3ccccc32)sc1=Nc1ccc(C(=O)O)cc1 returned D2 PAM-1 1, D2 PAM-2 -4, D2 ag-1 -1, D2 antagonist -9 and D2 ag-2 0.
`COC(=O)c1sc(S(=O)(=O)Nc2ccc(C)cc2)c(C(=O)OC)c1C` gave D2 PAM-1 32*, D2 PAM-2 1, D2 ag-1 -4, D2 antagonist 4 and D2 ag-2 5.
Clc1ccc(-c2noc3ncnc(NCCc4ccccc4)c23)cc1 was read as D2 PAM-1 6 and D2 ag-2 0.
For Cc1ccc(C(c2sc3nc(-c4ccco4)nn3c2O)N2CCOCC2)cc1 (centres undefined) the results were D2 PAM-1 -8 and D2 ag-2 0.
Screening Cc1cc(Cl)c2oc(C(=O)N3CCOCC3)c(C)c2c1 returned D2 PAM-2 -7 and D2 ag-1 -2.
For c1ccc(CN2CCN(CCOCCOc3cccc4ccccc34)CC2)cc1 the results were D2 PAM-1 -24, D2 PAM-2 -6, D2 ag-1 1, D2 antagonist -5 and D2 ag-2 1.
